Target: AgAbp1
Assay: SPOT peptide array binding signal intensity (averaged, normalized) (arbitrary units (background-subtracted, floor 0; scale differs between SH3 domains)); higher = stronger binding of the SH3 domain to the peptide
Summary of the method: (§1)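 Binding signal is given in arbitrary units that differ between domains and is the normalized, background-subtracted spot intensity averaged across replicates. Each GST-SH3 fusion from one of four yeast species was made in E. coli BL21(DE3), purified on glutathione Sepharose and incubated at 10 μg/ml overnight at 4°C on cellulose-bound synthetic 15-mer peptides in which cysteines were replaced by serines. Detection used anti-GST antibody, an HRP anti-mouse secondary and luminol, followed by imaging and Genespotter quantification.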

Which “SPOT peptide array binding signal intensity” value does the source give for LLIRWLILMPLVGSR here?
Its value is 19.5.

Target: AgBbc1
Assay: as above
Summary of the method: as §1

With LLIRWLILMPLVGSR as the binder, how does the “SPOT peptide array binding signal intensity” value read?
Its value is 29.5.

Target: AgBem1-D1
Assay: as above
Summary of the method: as §1

For LLIRWLILMPLVGSR, which “SPOT peptide array binding signal intensity” value is on record?
Its value is 284.

Target: AgBzz1-D1
Assay: as above
Summary of the method: as §1

LLIRWLILMPLVGSR was tested. Which “SPOT peptide array binding signal intensity” value did it give?
Its value is 39.

Target: AgBzz1-D2
Assay: as above
Summary of the method: as §1

LLIRWLILMPLVGSR was tested. Which “SPOT peptide array binding signal intensity” value did it give?
The value was 62.

Target: AgCyk3
Assay: as above
Summary of the method: as §1

LLIRWLILMPLVGSR was tested. Which “SPOT peptide array binding signal intensity” value did it give?
The value was 24.5.

Target: AgFus1
Assay: as above
Summary of the method: as §1

Which “SPOT peptide array binding signal intensity” value does the source give for LLIRWLILMPLVGSR here?
Its value is 3190.

Target: AgHof1
Assay: as above
Summary of the method: as §1

LLIRWLILMPLVGSR was tested. Which “SPOT peptide array binding signal intensity” value did it give?
The value was 53.

Target: AgHse1
Assay: as above
Summary of the method: as §1

With LLIRWLILMPLVGSR as the binder, how does the “SPOT peptide array binding signal intensity” value read?
The value was 2550.

Target: AgLsb1
Assay: as above
Summary of the method: as §1

Which “SPOT peptide array binding signal intensity” value does the source give for LLIRWLILMPLVGSR here?
The value was 2.5.

Target: AgLsb4
Assay: as above
Summary of the method: as §1

For LLIRWLILMPLVGSR, which “SPOT peptide array binding signal intensity” value is on record?
The value was 1800.

Target: AgMyo5
Assay: as above
Summary of the method: as §1

How did the “SPOT peptide array binding signal intensity” value turn out when LLIRWLILMPLVGSR was run?
The value was 4.5.

Target: AgNbp2
Assay: as above
Summary of the method: as §1

With LLIRWLILMPLVGSR as the binder, how does the “SPOT peptide array binding signal intensity” value read?
The value was 722.

Target: AgRvs167
Assay: as above
Summary of the method: as §1

With LLIRWLILMPLVGSR as the binder, how does the “SPOT peptide array binding signal intensity” value read?
The value was 26.5.

Target: AgSho1
Assay: as above
Summary of the method: as §1

With LLIRWLILMPLVGSR as the binder, how does the “SPOT peptide array binding signal intensity” value read?
Its value is 1270.

Target: AgSla1-D1-D2
Assay: as above
Summary of the method: as §1

With LLIRWLILMPLVGSR as the binder, how does the “SPOT peptide array binding signal intensity” value read?
The value was 41.

Target: AgSla1-D3
Assay: as above
Summary of the method: as §1

How did the “SPOT peptide array binding signal intensity” value turn out when LLIRWLILMPLVGSR was run?
The value was 5.

Target: CaAbp1-D1
Assay: as above
Summary of the method: as §1

LLIRWLILMPLVGSR was tested. Which “SPOT peptide array binding signal intensity” value did it give?
The value was 334.

Target: CaAbp1-D2
Assay: as above
Summary of the method: as §1

For LLIRWLILMPLVGSR, which “SPOT peptide array binding signal intensity” value is on record?
Its value is 321.

Target: CaBbc1
Assay: as above
Summary of the method: as §1

With LLIRWLILMPLVGSR as the binder, how does the “SPOT peptide array binding signal intensity” value read?
Its value is 68.

Target: CaBem1-D1
Assay: as above
Summary of the method: as §1

Which “SPOT peptide array binding signal intensity” value does the source give for LLIRWLILMPLVGSR here?
Its value is 125.

Target: CaBzz1-D1
Assay: as above
Summary of the method: as §1

With LLIRWLILMPLVGSR as the binder, how does the “SPOT peptide array binding signal intensity” value read?
Its value is 222.

Target: CaBzz1-D2
Assay: as above
Summary of the method: as §1

Which “SPOT peptide array binding signal intensity” value does the source give for LLIRWLILMPLVGSR here?
Its value is 109.

Target: CaCyk3
Assay: as above
Summary of the method: as §1

Which “SPOT peptide array binding signal intensity” value does the source give for LLIRWLILMPLVGSR here?
The value was 48.

Target: CaFus1
Assay: as above
Summary of the method: as §1

How did the “SPOT peptide array binding signal intensity” value turn out when LLIRWLILMPLVGSR was run?
The value was 5090.

Target: CaHof1
Assay: as above
Summary of the method: as §1

Which “SPOT peptide array binding signal intensity” value does the source give for LLIRWLILMPLVGSR here?
The value was 1.25.

Target: CaHse1
Assay: as above
Summary of the method: as §1

With LLIRWLILMPLVGSR as the binder, how does the “SPOT peptide array binding signal intensity” value read?
The value was 875.

Target: CaLsb1
Assay: as above
Summary of the method: as §1

LLIRWLILMPLVGSR was tested. Which “SPOT peptide array binding signal intensity” value did it give?
The value was 26.5.

Target: CaLsb4
Assay: as above
Summary of the method: as §1

How did the “SPOT peptide array binding signal intensity” value turn out when LLIRWLILMPLVGSR was run?
Its value is 191.

Target: CaMyo5
Assay: as above
Summary of the method: as §1

Which “SPOT peptide array binding signal intensity” value does the source give for LLIRWLILMPLVGSR here?
The value was 40.

Target: CaNbp2
Assay: as above
Summary of the method: as §1

LLIRWLILMPLVGSR was tested. Which “SPOT peptide array binding signal intensity” value did it give?
The value was 1390.

Target: CaRvs167
Assay: as above
Summary of the method: as §1

LLIRWLILMPLVGSR was tested. Which “SPOT peptide array binding signal intensity” value did it give?
The value was 524.

Target: CaRvs167-3
Assay: as above
Summary of the method: as §1

With LLIRWLILMPLVGSR as the binder, how does the “SPOT peptide array binding signal intensity” value read?
Its value is 780.

Target: CaSho1
Assay: as above
Summary of the method: as §1

How did the “SPOT peptide array binding signal intensity” value turn out when LLIRWLILMPLVGSR was run?
Its value is 3580.

Target: CaSla1-D1-D2
Assay: as above
Summary of the method: as §1

LLIRWLILMPLVGSR was tested. Which “SPOT peptide array binding signal intensity” value did it give?
The value was 30.

Target: CaSla1-D3
Assay: as above
Summary of the method: as §1

LLIRWLILMPLVGSR was tested. Which “SPOT peptide array binding signal intensity” value did it give?
The value was 397.

Target: ScAbp1
Assay: as above
Summary of the method: as §1

With LLIRWLILMPLVGSR as the binder, how does the “SPOT peptide array binding signal intensity” value read?
The value was 35.

From the supplement of paper PMC4466140
